CHX counter: Cycloheximide Counterscreen for Small Molecule Inhibitors of Shiga Toxin; cell reporter, cycloheximide protein synthesis inhibition counterscreen; max response, %; actives 12% (n = 300,000); in the data active = max response mostly above about 13%, no sharp cut-off; inactive = mostly below about 14%; note: read at 38.3 µM for the half of the compounds with a filed dose
Shiga inhibitor: A qHTS for Small Molecule Inhibitors of Shiga Toxin; Vero cells, Shiga toxin protein synthesis inhibition reporter; inhibition, % at 38.7 µM; AID 2315, 2010; actives 9.2% (n = 290,000); in the data active = inhibition mostly above about 28%, no sharp cut-off; inactive = mostly below about 43%
AmpC inh detg: qHTS Inhibitors of AmpC Beta-Lactamase (assay with detergent) | P00811 | AmpC hydrolysis of nitrocefin, absorbance 480 nm, 0.01% Triton | Potency, µM (titrated, usually from 114 µM), usual class: inhibitors | actives 0.041% (n = 370,000); note: nearly all actives have a fitted effect of over 25% in size
Target sequence (P00811 whole entry, looked up): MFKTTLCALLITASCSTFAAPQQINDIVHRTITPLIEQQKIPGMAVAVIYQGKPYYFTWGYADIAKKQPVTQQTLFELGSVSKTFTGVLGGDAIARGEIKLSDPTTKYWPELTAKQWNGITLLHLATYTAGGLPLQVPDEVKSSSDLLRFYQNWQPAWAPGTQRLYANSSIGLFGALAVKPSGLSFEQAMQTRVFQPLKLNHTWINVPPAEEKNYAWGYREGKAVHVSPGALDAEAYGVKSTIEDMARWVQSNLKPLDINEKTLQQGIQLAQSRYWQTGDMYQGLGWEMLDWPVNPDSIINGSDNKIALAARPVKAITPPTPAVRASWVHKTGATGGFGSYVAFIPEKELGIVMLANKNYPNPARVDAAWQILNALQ
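AmpC (5.3 nM in the dispensed reagent) in 20 mM phosphate pH 7.0 with 0.01% (detergent screen) or 0.0001% Triton X-100 was preincubated with compounds for 15 min at room temperature. Nitrocefin was then added from an 800 uM solution, and hydrolysis was followed at 480 nm.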
AMA1-RON2 inh: qHTS for Inhibitors of AMA1-RON; Towards Development of Antimalarial Drug Lead: Primary Screen; Plasmodium falciparum AMA1 (3D7) - RON2 peptide interaction; AlphaScreen AMA1-biotinylated RON2 peptide binding; Potency, µM (series often up to 58.2 µM), hits mostly inhibitors; actives 0.2% (n = 360,000); note: nearly all actives have a fitted effect of over 45% in size
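AMA1 (3D7) with his tag at 25 nM final met compounds first, then biotinylated RON2 peptide at 25 nM; detection used donor plus acceptor beads, 10 µg/mL apiece, read by AlphaScreen after 30 min at room temperature.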
AmpC no deterg: qHTS Inhibitors of AmpC Beta-Lactamase (assay without detergent); AmpC nitrocefin hydrolysis, absorbance 480 nm, 0.0001% Triton; Potency, µM (top dose mostly 57.1 µM), most hits filed as inhibitors; actives 0.52% (n = 330,000); AID 485341, 2010; note: nearly all actives have a fitted effect of over 20% in size
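20 mM phosphate pH 7.0 + 0.01% (detergent screen) or 0.0001% Triton X-100; 5.3 nM AmpC reagent; cpd preinc 15 min RT; nitrocefin (800 uM stock) to start; A480 q20 s × 4 min; Activity was normalised to no-enzyme and no-compound control wells.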
SARS PLpro yeast: qHTS of Yeast-based Assay for SARS-CoV PLP | S. cerevisiae expressing SARS-CoV PLpro, growth rescue | actives 0.19% (n = 330,000) | Potency, µM (doses to about 32.9 µM), actives largely listed as activators; calls by dose curve; note: nearly all actives have a fitted effect of over 55% in size
Numbers stand for hits; - = inactive; ? = inconclusive; . = no result shown; ! = a repeat was not active; [ ] = remark or other dose. Many of the other results were omitted from the sample, so hits are more common in it than they were. Unless noted, calls come from the whole dose curve; as a rule, active = well fitted curve in the direction sought with a large enough effect; inconclusive = small, poorly fitted or top-dose-only effect, or another doubt; inactive = no such curve, though single readings can be large; an effect the other way counts as inactive or inconclusive.

SMILES | CHX counter | Shiga inhibitor | AmpC inh detg | AMA1-RON2 inh | AmpC no deterg | SARS PLpro yeast
Cc1ccc(C(=O)Nc2ccc(F)cc2)cc1S(=O)(=O)N1CCOCC1 | . | . | - | . | . | .
CC1(C)CC(=O)c2sc(NC(=O)c3ccccc3)nc2C1 | 33.2 | 75.1 | - | . | - | -
Cc1ccc(C)c(OCC(=O)Nc2cc(C)on2)c1 | 22 | - | - | - | - | -
CCOC(=O)c1ccccc1NC(=O)C1CC(=O)N(C2CCCCC2)C1 (stereo not given) | 58 | 78 | - | - | - | -
O=C(O)COc1c(-c2ccco2)oc2ccccc2c1=O | - | - | - | - | - | -
COc1ccc(Nc2cc(C)c3cc(NC(=O)c4ccccc4Cl)ccc3n2)cc1 | . | . | - | . | . | .
COC(=O)C1C(=O)c2c([nH]c(C(=O)OC3CCCC3C)c2C)CC1C (stereo not given) | 27 | 67 | ? | - | 7.1µM | -
Cc1ccccc1Nc1nc(N)c2ccccc2n1 | 20.7 | 51.5 | ? | - | - | -
O=S(=O)(c1ccc(Cl)cc1)N1CCCC(c2nc(-c3ccc(F)cc3)no2)C1 (stereo not given) | . | . | - | - | - | -
CCCNC(=O)CSCc1nc(-c2ccc(SC)cc2)oc1C | 26 | - | - | - | - | -
CCOC(=O)c1ccc(NC(=O)N2CCN(C(=O)c3ccco3)CC2)cc1 | - | - | - | - | - | -
CN(C)c1ccc(-c2cccc(C3CC=CC4C3C(=O)N(Cc3ccccc3)C4c3ccc(C(F)(F)F)cc3)c2)cc1 (stereo not given) | 14! | - | - | - | - | -
CCOc1ccccc1NC(=O)CN1CCc2ccccc2C1 | - | - | - | - | - | -
C=CCc1ccc(OCCn2cccc2C=O)c(OC)c1 | 49 | 116 | - | - | - | -
Cc1ccc(S(=O)(=O)Nc2nc(-c3ccccc3)cs2)cc1 | - | - | - | - | - | -
CCN1C(=O)/C(=C2\SC(=S)N(NC(=O)c3cccnc3)C2=O)c2ccccc21 | - | - | - | - | - | -
CCCCC(=O)NC(=S)NNC(=O)c1ccc(OC)cc1 | - | - | 35µM | - | - | -
CCCOc1ccc(-c2csc3nc[nH]c(=O)c23)cc1 | 40.5 | 46.7 | - | - | - | -
CNC(=S)Nc1ccc(-c2nc3ccc(C)cc3s2)cc1 | 30.1 | 95.1 | ? | - | -[2.29 µM] | -
CC(C)(C)n1cn[nH]c1=S | - | - | - | - | - | -
Cc1cc(C)n2nc(Nc3ccccc3)cc2n1 | 28 | 88 | - | - | - | -
C/C(N)=C(/C#N)C(=O)COC(=O)COc1ccc(Cl)cc1 | - | - | - | - | - | -
C/C(N)=C(/C#N)C(=O)COC(=O)CNC(=O)c1ccc(Cl)cc1Cl | 13 | 68 | - | - | - | -
O=S(Cc1ccc(Br)cc1)Cc1nnc(SCc2ccc(Cl)cc2)n1-c1ccccc1 (stereo not given) | - | - | - | - | - | -
COc1ccc(-c2c(C)nn3c(-c4ccccc4)cc(C)nc23)cc1OC | . | . | - | . | . | .
SMILES | CHX counter | Shiga inhibitor | AmpC inh detg | AMA1-RON2 inh | AmpC no deterg | SARS PLpro yeast
CN(C)c1ccc(/C=c2\sc3n(c2=O)CCCN=3)cc1 | 25 | - | - | - | ? | -
Cc1nnc(N2C(=O)c3oc4ccccc4c(=O)c3C2c2cccc(OCCC(C)C)c2)s1 (stereo not given) | . | . | - | . | . | .
Cc1c(NC(=O)c2cc(-n3cnnc3)ccc2Cl)cccc1-c1nc2ccccc2o1 | 18 | - | - | - | - | -
CCc1ccccc1NC(=O)c1cc(-c2ccc(F)cc2)on1 | - | - | - | - | - | -
CCCC(=O)NC(=S)Nc1ccc(C(C)=O)cc1 | 55.1 | 57.0 | ? | - | - | -
COc1ccc(C(=O)CSc2nnc3ccccn23)cc1OC | 22 | - | - | - | - | -
CC(=O)Nc1ccc(N/C=C/C(=O)c2ccc(Cl)cc2)cc1 | - | - | - | - | - | -
COc1ccc(C2=NNC(c3cc(Cl)cc4c3OCOC4)C2)c(O)c1 (stereo not given) | 17 | - | - | . | - | -
Cc1cccc(OCCCn2c(CO)nc3ccccc32)c1 | 43.9 | 122.4 | - | - | - | -
CCOC(=O)c1ccc(CNC(=O)C(Cc2c[nH]c3ccccc23)NC(C)=O)o1 (stereo not given) | - | - | - | - | - | -
